Bioassay records (PubChem BioAssay)
Only some compounds are listed: those with a hit (about 9.5% of all), similar ones and a draw of the others.
NS1 function inh: blocks influenza NS1 protein function; Potency, µM (titrated, usually from 46.1 µM), for the others: at the highest dose activity, positive = more growth; AID 2326; actives 0.4% (n = 270,000); calls by dose curve; note: actives are rising curves; nearly all actives have a fitted effect of over 50% in size
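In this qHTS, NS1 from influenza A is expressed in budding yeast, where it slows growth. Cells are switched from glucose to 2% galactose medium (pH 6.0, -URA), treated with compound, and growth recovery is read at OD600.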
Pf growth 48h: P. falciparum growth inhibition at 48 hours (one generation) | P. falciparum luciferase growth in erythrocytes, 48 h | Potency, µM (titrated, usually from 28.7 µM), without a hit: at the highest dose activity change, negative = inhibition, actives largely listed as inhibitors | actives 5.9% (n = 310,000) | AID 504832; note: % is set by controls: 0 for no effect and ±100 for the full control effect
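A one-generation exposure of luciferase-tagged malaria parasites in RPMI 1640/Albumax erythrocyte culture, 37 C and 5% CO2. Inhibition is inferred from decreased luminescence after adding detection reagent.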
Pf growth 96h: P. falciparum growth inhibition at 96 hours; Potency, µM (doses to about 28.7 µM), without a hit: at the highest dose activity change, negative = inhibition, hits mostly inhibitors; P. falciparum luciferase reporter growth, 96 h; actives 6.9% (n = 320,000); note: % is set by controls: 0 for no effect and ±100 for the full control effect
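Erythrocytes infected with luciferase-expressing P. falciparum were dispensed at 2% hematocrit and 0.05% parasitemia (final), then incubated with compounds 96 hours at 37 C in 5% CO2. Luminescence after detection reagent addition reported growth.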
RE007 growth inh: less growth of the S. pombe RE007 Vpr strain. S. pombe RE007 Vpr strain, BacTiter-Glo ATP luminescence, 24 h. Potency, µM (highest dose often 92.2 µM), for inactives: at the top dose activity change, negative = less growth, usual class: inhibitors. actives 0.21% (n = 360,000); active = well fitted falling curve with a large enough effect; inconclusive = small, poorly fitted or top-dose-only effect; inactive = no such curve, though single readings can be large or run the other way; note: % is set by controls: 0 for no effect and ±100 for the full control effect; nearly all actives have a fitted effect of over 50% in size
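Fission yeast strain RE007, carrying one chromosomally integrated HIV-1 vpr copy, was seeded at OD 0.01 in PMG+AL medium with 23 nL pinned compound. After 24 h at 30 °C and 99% humidity, viability was read by BacTiter-Glo luminescence.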
SARS PLP yeast: blocks SARS-CoV papain-like protease in a yeast assay; AID 485353; actives 0.19% (n = 330,000); Potency, µM (top dose mostly 32.9 µM), for the others: at the highest dose activity, positive = growth rescue, usual class: activators; S. cerevisiae expressing SARS-CoV PLpro, growth rescue; calls by dose curve; note: 0% is about no effect; nearly all actives have a fitted effect of over 55% in size
* = called active by the depositor; ? = inconclusive; / = no result shown; [ ] = another dose, or the depositor's remark. Unless noted, calls come from the whole dose curve; as a rule, active = well fitted inhibition curve with a large enough effect; inconclusive = small, poorly fitted or top-dose-only effect, or another doubt; inactive = no such curve, though single readings can be large or run the other way. Potency is the fitted concentration of half-maximal effect.

SMILES	NS1 function inh	Pf growth 48h	Pf growth 96h	RE007 growth inh	SARS PLP yeast
O=C(CSCc1ccc(Br)cc1)NC1CC1	7.0%	?	-24.2%	-17.1%	15.3%
C/C(=N\NC(=O)C1CC1)c1ccc(Cl)cc1	2.5%	?	5.22µM*	-0.9%	21.1%
CCOC(=O)CN1CC23C=CC(O2)C(C(=O)Nc2ccc(C(C)=O)cc2)C3C1=O (configuration not stated)	-15.6%	-1.5%	11.7µM*	-6.1%	7.4%
O=C(N1CCOCC1)C1(c2ccccc2)CCNCC1	-2.8%	/	/	/	/
CS(=O)(=O)N1CCN(c2nnc(-c3ccccc3)c3ccccc23)CC1	-2.3%	-23.5%	-6.7%	30.6%	-1.3%
COc1cc(C(=O)NCC(=O)NCC(c2ccco2)N2CCCCC2)cc(OC)c1OC (configuration not stated)	/	?	3.29µM*	4.0%	5.0%
CC(C)CNC(=O)c1cc(S(=O)(=O)N2CCOCC2)ccc1N1CCCC1	-0.6%	?	?	-28.5%	-2.0%
CCOc1ccc(S(=O)(=O)N2CCCC(C(=O)NCc3ccncc3)C2)cc1 (configuration not stated)	-14.0%	-0.3%	3.2%	-5.0%	2.0%
O=C(O)CCC/C=C\C[C@@H]1[C@@H](/C=C/[C@@H](O)COc2cccc(C(F)(F)F)c2)[C@H](O)C[C@@H]1O	/	-8.8%	0.953µM*	/	/
CCOC(=O)NC(=O)c1cn(Nc2ccccc2)c(=O)[nH]c1=O	1.1%	42.3%	0.1%	15.4%	0.3%
COc1ccc(NC(=O)CSc2ccc(-c3sc(C)nc3C)nn2)cc1OC	-17.5%	?	13.1µM*	5.4%	0.4%
CC(C)OC(=O)N(C)C[C@@H]1OCc2cnnn2CCCC(=O)N([C@@H](C)CO)C[C@H]1C	/	/	/	3.2%	/
COc1ccc(CC(=O)Nc2cc(S(=O)(=O)N3CCCCC3)ccc2C)cc1	/	?	?	1.1%	-1.6%
O=C(Nc1cc(S(=O)(=O)N2CCOCC2)ccc1N1CCCCC1)c1ccccc1Br	/	/	/	12.2%	0.1%
O=C(CCNc1ccc(Cc2ccncc2)cc1)c1cccc([N+](=O)[O-])c1	3.0%	0.5%	7.8%	35.5µM*	-3.2%
C=CCn1c(COc2cccc(C)c2)nnc1SCn1nnc2ccccc2c1=O	-5.2%	-3.7%	-15.9%	-3.3%	7.9%
CCOc1cc(/C=N/NS(=O)(=O)c2ccccc2)ccc1OS(=O)(=O)c1ccc(C)cc1	20.5%	/	?	1.5%	6.2%
CCOc1ccc2c(c1)C(C)=CC(C)(C)N2S(=O)(=O)c1ccc(F)cc1	-56.4%	-16.1%	?	-5.1%	-3.5%
CSc1ccccc1NC(=O)CN(c1cc(C)cc(C)c1)S(C)(=O)=O	-44.7%	-9.8%	/	4.2%	6.1%
CCOC(=O)N1CCN(C(=O)CN(Cc2ccc(Cl)cc2)S(=O)(=O)c2ccc(C)cc2)CC1	0.4%	/	1.85µM*	-1.5%	-2.3%
CC(C)(C)C(=O)Nc1ccc(C(=O)NCc2cccnc2)cc1	8.7%	40.2%	/	-10.3%	/
COc1cc(C2CC(=O)c3cnc(NC(=O)c4ccco4)nc3C2)cc(OC)c1OC (configuration not stated)	6.1%	-1.9%	37.9%	-3.1%	11.3%
COc1cc(C#N)ccc1OCC(=O)Nc1cccc(S(=O)(=O)N(C)c2ccccc2)c1	/	/	/	-11.3%	/
COc1ccc(N=C2NC(=O)/C(=C/C=C/c3ccccc3)S2)cc1	5.2%	7.38µM*	6.57µM*	4.5%	-4.4%
Cc1c(-n2c(SCC(=O)C(C)(C)C)nc3ccccc3c2=O)c(=O)n(-c2ccccc2)n1C	/	?	-42.8%	-10.3%	-2.6%
SMILES	NS1 function inh	Pf growth 48h	Pf growth 96h	RE007 growth inh	SARS PLP yeast
CCCS(=O)(=O)N1CCN(C2CCC(C)CC2)CC1 (configuration not stated)	0.5%	29.7%	10.4µM*	-1.5%	0.6%
C[C@@]12C(=O)N(c3cccc(F)c3)C(=O)N1[C@H](c1ccc(F)cc1)[C@@H]1C(=O)N(C3CCCCC3)C(=O)[C@@H]12	-8.0%	?	-15.6%	-14.6%	4.1%
O=C(NN=C1c2ccccc2-c2ccccc21)c1ccccc1	8.3%	-1.1%	8.28µM*	14.4%	6.5%
COc1ccc(-c2[nH]nc3oc(=O)cc(C)c23)cc1	-19.0%	-15.0%	8.28µM*	-0.9%	/
CC(=C/c1ccccc1)/C=N/n1c(C)n[nH]c1=S	-70.2%	9.6%	11.7µM*	-0.9%	0.6%
Cc1ccc(S(=O)(=O)NC(CC(C)C)C(=O)NCCCn2nc(C)cc2C)cc1 (configuration not stated)	/	?	?	2.8%	0.1%
C[N+]1(C)CCO[C@](O)(c2ccccc2)C1	-7.2%	/	/	/	/
O=C(N/N=C/c1ccc([N+](=O)[O-])o1)c1cn(-c2ccccc2)nc1-c1ccc(Cl)cc1	3.1%	4.65µM*	?	1.2%	0.1%
CCC(C)NC(=O)CCNS(=O)(=O)c1ccc(Br)cc1 (configuration not stated)	0.5%	-9.2%	7.38µM*	3.0%	-3.7%
CCn1c(SCC(=O)Nc2ccc(C)cc2)nnc1-c1ccc(O)cc1	4.8%	?	2.62µM*	5.7%	1.7%
CCOC(=O)C(C)n1nc(/C=C/c2ccccc2)ccc1=O (configuration not stated)	5.3%	?	?	-9.2%	2.1%
CN1CCc2c(sc3c2c(=O)n(-c2ccccc2)c2nnc(SCc4ccccc4)n32)C1	6.3%	6.57µM*	/	4.1%	0.7%
Oc1ccccc1CNCC12CC3CC(CC(C3)C1)C2	-1.6%	0.104µM*	0.0828µM*	16.3%	13.5%
CC(=O)Nc1ccc2c(CSc3nnc(-c4cccnc4)n3-c3ccc(C)cc3C)cc(=O)oc2c1	-30.3%	?	7.38µM*	-7.6%	-14.7%
CC1(C)NC(=O)N(CC(O)CN(c2ccccc2)S(=O)(=O)c2ccccc2[N+](=O)[O-])C1=O (configuration not stated)	0.2%	7.2%	2.9%	-9.9%	-2.6%
CCCN1CCc2c(sc3nc(SC)n(-c4ccccc4)c(=O)c23)C1	-2.6%	0.928µM*	0.738µM*	-14.0%	1.4%
CCn1c(Cc2ccccc2)nnc1SCC(=O)N1CCCC1=O	-5.5%	-5.2%	96.0%	9.6%	2.7%
CC1CCCCC1NCC(=O)Nc1ccccc1-c1ccccc1 (configuration not stated)	5.0%	?	14.7µM*	-7.1%	18.4%
COCCn1nnnc1C(C(C)C)N(Cc1cccnc1)Cc1ccccc1Cl (configuration not stated)	-23.7%	10.4µM*	-0.4%	-7.0%	0.8%
CC1CCN(c2cc(N3CCOCC3)c([N+](=O)[O-])cc2F)CC1	-60.4%	?	14.7µM*	-3.6%	-9.1%
Cc1ccccc1-n1nc(C)c2cc(C(=O)N3CCOCC3)sc21	-5.9%	-16.9%	3.29µM*	10.1%	5.0%
CC(=O)N1CCN(c2cc3c(cc2F)c(=O)c(C(=O)O)cn3C2CC2)CC1	/	?	-88.7%[5.75 µM]	2.3%	0.6%
